Results filed as inconclusive are left out. A call without a number means that no potency is given here. The source made the active and inactive calls. Calls follow the shape of the dose curve; as a rule, active = well fitted inhibition curve with a large enough effect; inconclusive = small, poorly fitted or top-dose-only effect; inactive = flat fitted curve, though single readings scatter.

The text below walks through data of PubChem BioAssay (NCATS).

The assay concerns Zika virus NS2B-NS3 protease. The assay is described as follows: Primary screen GU AMC qHTS for Zika virus inhibitors (AID 1347154). Also: nearly all actives have a fitted effect of over 70% in size. The settings on record: Zika NS2B-NS3 unlinked protease, AMC fluorogenic substrate; series mostly up to 54.1 µM. In a few lines:
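Fluorogenic AMC-substrate cleavage by noncovalent NS2B-NS3 protease complex (25 nM, pH 8.0 Tris buffer with Tween 20) followed for 15 minutes at room temperature (~20% conversion). Percent inhibition from ex340/em450 signal change, fitted by 4-parameter Hill equation.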
On the technique in general: qHTS replaces the single test concentration by a dilution series.
Turning to `CCOC(=O)O[C@]1(C(=O)OCCl)CC[C@@H]2[C@H]3CCC4=CC(=O)C=C[C@]4(C)[C@@H]3[C@@H](O)C[C@@]21C`, the Potency entry is “inactive”. Under `COc1ccc2c(Oc3ccc(NC(=O)c4c(C)n(CC(C)(C)O)n(-c5ccccc5)c4=O)nc3)ccnc2c1` stands “inactive”; under `CC(C)(C)COc1ccc(-n2cc(C(=O)O)cn2)cc1C#N`, “inactive”.
